Broadly, the Inhibition is the relative decrease from the control value, in per cent.

Consider 40 molecules from ChEMBL document CHEMBL1157539, “Thousands of chemical starting points for antimalarial lead identification” (Nature, 2010).

The experiment has as its system HepG2. Description: GSK_TCMDC: Percent inhibition of human HepG2 cell line. Test compounds present at 10uM. It counts as functional.
For `CS(=O)(=O)CCNCc1cccc(-c2cc3c(Nc4ccc(OCc5ccccc5)cc4)ncnc3cn2)c1.Cl`, the Inhibition was 3%.

`O=S(=O)(Nc1ccc(CCN2CCCCC2CCN2CCCC2)cc1)c1cccc2cccnc12` (stereo not given): the Inhibition amounted to 20%.

For `COc1ccc2nccc([C@@H](O)CN3CCC(CO)(NCc4cc5ccccc5o4)CC3)c2c1.O=C(O)C(=O)O`, the Inhibition is on record as 12%.

For `O=C1C(C2CCC(c3ccc(Cl)cc3)CC2)=C2OCC3COC2(O3)c2ccccc21` (stereo not given), the Inhibition is given as 7%.

On to `CC(C)c1sc(N2CCCCC2)nc1C(=O)Nc1ccc(F)cc1C(F)(F)F.O=C(O)C(F)(F)F`, for which the Inhibition is on record as 0%.

`Cc1cc(NC(=O)Nc2cccc(Cl)c2Cl)c2ccccc2n1` returned an Inhibition of 0%.

`OC(CNc1ccnc(Nc2cccc(OCCCN3CCOCC3)c2)n1)c1ccccc1` (stereo not given) displayed an Inhibition of 48%.

The molecule `CN(C)c1ccc(CN2CCCCC(NC(=O)c3cc(-c4ccccc4F)cs3)C2)cc1.O=C(O)C(F)(F)F` (stereo not given) returned an Inhibition of 13%.

As to `Cl.N#Cc1ccc2c(c1)CCN(CCC1CCC(NC(=O)/C=C/c3ccc4[nH]ccc4c3)CC1)CC2` (stereo not given), the Inhibition worked out at 2%.

`COc1ccc(C2(CNCC(O)c3cccc([N+](=O)[O-])c3)CCCC2)cc1OC` (stereo not given): the Inhibition is listed as 10%.

On to `O=C(Cc1ccccc1)NC(CCN1CCC(NC(=O)c2ccc(Cl)cc2)CC1)c1ccc(Cl)c(Cl)c1` (stereo not given), for which the Inhibition was determined as 17%.

Take `O=C(Nc1cccc(CN2CCCN(Cc3ncc[nH]3)CC2)c1)c1ccc2ccccc2c1.O=C(O)C(F)(F)F`: the Inhibition amounted to 13%.

`COc1cc(C=CC(=O)N2CCN(Cc3cccc(C)c3)CC2)ccc1OCc1c(C)noc1C` registered an Inhibition of 8%.

For `COc1cc(Br)c(NC(=O)Nc2ccc(C(F)(F)F)c(O[C@@H]3CCN(C)C3)c2)cc1OC.Cl`, the Inhibition was determined as 10%.

The molecule `Oc1cc2c(cc1CN1CCN(Cc3ccccc3F)CC1)CCC2` registered an Inhibition of 2%.

Molecule `COc1ccc(Cn2c(Nc3cccc(C(F)(F)F)c3)nc3cc(C(=O)NCCN4CCCC4)cnc32)cc1Cl` yielded an Inhibition of 10%.

On to `CCCCCC(C)C(C)c1cc(O)c2c(c1)OC(C)(C)CC2c1cc[n+]([O-])cc1` (stereo not given), for which the Inhibition is 0%.

The molecule `Cl.NC(=O)Nc1ccc2cn[nH]c2c1` yielded an Inhibition of 4%.

On to `CC(C)Nc1nc(NCCc2c[nH]cn2)nc(Nc2ccc(Oc3ccccc3)cc2)n1`, for which the Inhibition was 0%.

For the molecule `O=C(Nc1ccncc1)c1cn(-c2ccccc2)nc1-c1cccs1`, the Inhibition came out at 7%.

For `CN1CC[C@@H](Oc2cc(CNC(=O)c3ccc(-c4ccc(Cl)cc4)s3)ccc2C(F)(F)F)C1.Cl`, the Inhibition is listed as 40%.

As for `Cc1cc(N(C)C)nc(Nc2ccc(NC(=O)c3ccc(F)cc3)cc2)n1`, the Inhibition is on record as 8%.

`O=C1OC2(CCN(C(=O)c3ccc(-n4cnnn4)cc3)CC2)CN1Cc1ccc(Cl)c(Cl)c1` showed an Inhibition of 11%.

In turn, `Cc1cc(NCCCCCCCCNc2cc(C)nc3ccccc23)c2ccccc2n1.Cl` came in with an Inhibition of 59%.

`COc1ccccc1-c1cccc2c(NC(=O)Nc3ccc4nccc(N5CCN(C)CC5)c4c3)ccnc12` came in with an Inhibition of 3%.

With `CCOC(=O)c1cc(C(=O)NCCCCN2CCC(c3cn(C)c4ccccc34)CC2)ccc1-c1ccc(C(F)(F)F)cc1`, the Inhibition is reported as 25%.

For `O=C(Nc1cccc(-c2cc(-c3c(Cl)cccc3Cl)no2)c1)c1cncc(-c2cccs2)c1`, the Inhibition came to 0%.

Take `Cc1ccc(N2CCN(C(=O)c3cccc(-c4cncc5nc(-c6ccco6)n(C)c45)c3)CC2)nc1`: the Inhibition is 0%.

Regarding `CN(Cc1c(Cl)cnn1C)S(=O)(=O)c1ccc2ccccc2c1`, the Inhibition is given as 7%.

For the molecule `Cc1[nH]c(C)c(-c2ccc(-c3ccccc3Cl)nc2)c(=O)c1Cl`, the Inhibition is given as 0%.

As for `Cc1nc(O)c2c(ccc3ccc(CNc4ccc(C(=O)N[C@@H](CCC(=O)O)C(=O)O)c(F)c4)cc32)n1`, the Inhibition is 41%.

In turn, `Cc1ccc2[nH]c(-c3cc(-c4cccc(C#N)c4)cnc3N)nc2c1.O=C(O)C(F)(F)F` showed an Inhibition of 40%.

As for `C=CCn1c(SCC(=O)Nc2cc(Cl)ccc2Cl)nc2sc(C)cc2c1=O`, the Inhibition came to 8%.

The molecule `Cl.O=C(NCCCCN1CCC(c2ccc(OC(F)(F)F)cc2)CC1)c1ccc(NC(=O)c2ccc(Cl)cc2)cc1` showed an Inhibition of 24%.

The molecule `O=C(NC1CCN(Cc2ccccc2O)C1)c1ccc(Cl)c(Cl)c1.O=C(O)C(F)(F)F` (stereo not given) came in with an Inhibition of 0%.

With `O=C1c2ccc([N+](=O)[O-])cc2C(=O)N1c1ccc2[nH]ncc2c1`, the Inhibition turned out to be 11%.

`CCOc1ccc2[nH]c(C)cc(=NN=Cc3cccnc3)c2c1` gave an Inhibition of 18%.

Consider `CCCNCc1ccc(-c2ccc(CN(CCOC)C(=O)c3cccc(C#N)c3)cc2)nc1.O=C(O)C(F)(F)F`, for which the Inhibition is on record as 0%.

As for `NC(=O)c1ccc(C(=O)Nc2cccc(-c3ccc(-c4nc5cc(C(F)(F)F)ccc5[nH]4)cc3)c2)cc1`, the Inhibition amounted to 35%.

Consider `CCCCCC(C)N/C(=N/c1ccccc1Br)Nc1ccc([N+](=O)[O-])cc1O` (stereo not given), for which the Inhibition stood at 0%.
